Assay outcomes as filed in PubChem BioAssay.
A selection: hits, their analogues and other compounds. The true share with any hit is near 3.7%.
esBAF inh = inhibitors of esBAF chromatin remodeling in mouse ES cells; 350,000 tested, 2% active; reporter increase, % at 12.5 µM; Bmi1-luciferase knock-in reporter, 24 h; 100% = twice the neutral-well signal; AID 602393; in the data active means activation above about 40%; inconclusive means no clear call, values can overlap the other calls;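 further: 0% = median of the plate's neutral control wells and 100% = double that signal; a rise in the Bmi1 reporter signal indicates esBAF inhibition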
MITF TRPM1 HTS = activators of MITF-driven TRPM1 promoter activity in SK-MEL-5 cells. SK-MEL-5 TRPM1-promoter luciferase, 24 h; % of positive control, neutral wells = 0. AID 588334. 300,000 tested, 0.75% active. activation, % at 12.5 µM;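 active means mean activation of at least 80% with every replicate also reaching 80%; inconclusive means mean reaches 80% but some replicate falls short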;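 further: 0% = neutral control wells and 100% = parthenolide positive control wells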
AF4-AF9 inh = inhibitors of human MLL-AF4/AF9 interaction; AlphaScreen, biotin-AF4 peptide binding to FLAG-AF9; inhibition, % at 10 µM; AID 651704; 350,000 tested, 0.47% active;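 active means every replicate reaching a set inhibition limit, whatever the replicate mean, cut at about 25% in these data; inconclusive means mean inhibition reaches that limit but some replicates miss it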;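 further: 0% = plate neutral control median and 100% = total signal loss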
Target sequence (P42568 whole entry, looked up): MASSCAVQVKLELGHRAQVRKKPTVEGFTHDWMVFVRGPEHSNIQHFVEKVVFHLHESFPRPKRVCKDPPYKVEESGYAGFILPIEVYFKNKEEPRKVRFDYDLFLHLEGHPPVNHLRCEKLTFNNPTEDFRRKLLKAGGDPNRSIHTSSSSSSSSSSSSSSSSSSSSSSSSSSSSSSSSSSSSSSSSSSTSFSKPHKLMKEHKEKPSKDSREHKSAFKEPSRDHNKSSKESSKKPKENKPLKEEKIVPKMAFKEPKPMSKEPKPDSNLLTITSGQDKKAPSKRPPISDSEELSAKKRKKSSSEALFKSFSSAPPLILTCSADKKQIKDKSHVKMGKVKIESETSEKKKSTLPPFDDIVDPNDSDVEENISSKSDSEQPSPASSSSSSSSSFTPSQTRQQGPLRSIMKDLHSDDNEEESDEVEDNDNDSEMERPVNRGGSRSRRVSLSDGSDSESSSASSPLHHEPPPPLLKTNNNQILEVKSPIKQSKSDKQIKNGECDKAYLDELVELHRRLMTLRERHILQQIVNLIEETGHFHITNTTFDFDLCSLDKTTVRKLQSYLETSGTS
Wnt bcat act = activates Wnt/beta-catenin signaling in a reporter cell assay; activator, plate reader; AID 743398; activation, % at 9.35 µM; 300,000 tested, 1.2% active; in the data active means activation above about 30%, passing the limit was not always enough; inconclusive means no clear call, values can overlap the other calls;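 further: 0% = neutral control wells and 100% = positive control wells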
rRNA inh HTS = selective bacterial rRNA inhibition in E. coli; E. coli WT GFP vs humanized-ribosome RFP mutants, fluorescence, 24 h; hits give low values; DMSO median 0, no signal -100; 350,000 tested, 1.6% active; GFP signal change (wild-type ribosome), % (concentration not given with the values); AID 720706;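 active means significant combined selectivity score with lowered wild-type GFP, culture density cut under 30%, mutant RFP and density less affected; inactive means any of these conditions unmet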
Numbers without * were called inactive; ? = inconclusive; · = no result given.

SMILES	esBAF inh	MITF TRPM1 HTS	AF4-AF9 inh	Wnt bcat act	rRNA inh HTS
Clc1ccccc1-c1nnc(-c2ccccc2Cl)o1	71.0*	?	·	29.2	·
COc1cc(NC(=S)NC(=O)c2ccco2)ccc1NC(=O)C(C)C	·	8.4	-0.6	0.6	-3.4
COc1ccc(/C(=N/Nc2ncnc3ccccc23)C(=O)O)cc1	58.8*	-1.2	-2.6	21.1	-1.0
COCCN=C1Sc2nc3ccc(C)cc3cc2CN1Cc1ccco1	53.7*	23.6	·	-3.4	·
NS(=O)(=O)c1ccc(CCNC(=O)CSc2nc3ccsc3c(=O)n2C2CC2)cc1	·	6.0	2.4	-3.1	5.7
CC(C)NC(=O)C(=O)Nc1ccc2c(c1)N(S(=O)(=O)c1cccs1)CCC2	-4.6	-6.8	-0.8	1.9	-18.2*
NC(=O)c1ccccc1NC(=O)/C=C/c1ccc(Cl)cc1	27.4	57.7	·	18.9	·
Oc1ccc(-c2csc(Nc3ccc4c(c3)OCO4)n2)c(O)c1	-2.9	54.1	·	45.9*	10.5
CC(C)Cc1nnc(NC(=O)CCC(=O)Nc2ccccc2)s1	0.5	-3.7	1.0	-0.5	5.0
C[C@@H]1CN([C@H](C)CO)C(=O)c2cc(NC(=O)C3CCCCC3)ccc2O[C@@H](C)CCCCO[C@H]1CN(C)C(=O)Nc1ccccc1	2.9	·	0.3	·	3.4
O=C(COc1ccc(Br)cc1)N1CCc2ccccc21	·	98.9*	-3.3	28.4	6.9
O=C(NC1Cc2ccccc2C1)c1cc(COc2ccc(F)cc2Cl)on1	·	4.7	-0.2	-0.8	15.6
O=c1c2ccccc2nnn1CSc1nnc2ccccn12	46.9*	·	·	53.4*	·
Cc1ccc(F)c(CNC(=O)C2(C)CCCN2C(=O)C(C)C)c1F (stereo not drawn)	-4.6	·	1.0	36.2*	5.3
O=C(c1cc(COc2cccc3cccnc23)on1)N1CCC[C@H]1CO	9.3	·	40.6*	1.2	1.1
CCN(CC)C(=O)/C=C/c1ccccc1	·	34.7	-0.7	10.1	7.9
COc1ccccc1C(=O)N=c1sc2c(C)ccc(OC)c2n1C	38.1	?	-6.8	23.1	3.5
CCOC(=O)c1sc(=NC(=O)c2cccc(Br)c2)n(C)c1C	70.7*	73.3	-0.3	1.8	9.4
N#CCc1nc(CSc2nc3ccccc3s2)cs1	61.9*	46.1	3.2	·	-5.7
CC(=O)Nc1ccc(-c2csc(Nc3cccc(C)n3)n2)cc1	·	87.0*	-8.5	47.7*	-29.0
CC(C(=O)NC1C=CS(=O)(=O)C1)N1C(=O)/C(=C/c2cccc(Cl)c2)SC1=S (stereo not drawn)	·	-16.2	14.0	2.2	-28.1*
CCc1sc(C(=O)N2CCN(c3ncccn3)CC2)cc1Br	-6.0	5.7	-2.3	0.6	-34.1
O=C(NCC[C@@H]1CC[C@@H](NC(=O)c2ccc3c(c2)OCO3)[C@H](CO)O1)Nc1ccc(Cl)cc1	62.9*	·	10.0	·	-12.1
Cc1cc(O)c(C(=O)Nc2cccc(Cl)c2)c(=O)n1C	58.8*	51.2	-2.4	6.4	1.7
Cc1ccc(/C=C/c2nnc(-c3cccc(C)c3)o2)cc1	52.8*	7.5	4.6	17.4	2.9
SMILES	esBAF inh	MITF TRPM1 HTS	AF4-AF9 inh	Wnt bcat act	rRNA inh HTS
Cc1cc(Br)cc(C)c1OCC(=O)NNC(=O)c1cccs1	3.7	-5.7	0.4	-3.3	1.6
O=C(Cc1cccc(NC(=O)C2CCN(C(=O)C3CCCC3)CC2)c1)Nc1cccc(C(=O)N2CCCCC2)c1	-2.7	-6.1	-0.9	-1.4	-7.1
Cn1nnc(NC(=S)NC(=O)c2ccc(-c3ccc(Br)cc3)o2)n1	·	23.4	-16.7	48.6*	3.1
Cc1ccc(S(=O)(=O)Nc2cccc3c2O[C@H](CN(C)S(=O)(=O)c2ccc(F)cc2)[C@@H](C)CN([C@@H](C)CO)C3=O)cc1	5.0	·	·	·	-1.2
CC(C)(C)c1ccc(C(=O)NCc2cccnc2)cc1	·	·	·	-12.3	·
O=S1(=O)N[C@@H](Cc2ccccc2)COc2cccc(N3CCC[C@H]3CO)c21	·	·	0.7	-4.4	-27.2*
Cc1ccc(NC(=O)c2cccc(NC(=O)/C=C/c3ccco3)c2)cc1C	·	32.7	·	11.4	·
c1ccc(CSc2ccc(-c3ccc4c(c3)OCO4)nn2)cc1	·	89.5*	·	34.7*	·
O=C(Nc1cccc(-c2cn3ccccc3n2)c1)c1ccccc1	·	73.9	-1.7	15.4	-31.5*
Cc1cc(C)c2cc(C=O)c(Cl)nc2c1	·	-34.5	-2.3	·	11.8
COc1ccc(C(=O)Nc2ccc(C)cn2)c(OC)c1	-78.3	-73.2	·	·	·
COc1ccc2nc(NC(=O)c3ccccc3O)sc2c1	7.8	88.0*	-1.3	37.8*	-1.5
CCOC(=O)c1[nH]ncc1CN1CCCC(C(=O)c2ccc(C(C)(C)C)cc2)C1 (stereo not drawn)	·	-5.7	4.2	-0.8	-20.9
O=S(=O)(Nc1ccccc1)c1ccc(-c2cnc(C3CC3)o2)cc1	-0.9	-26.6	-0.8	-1.4	-43.9
CC(C)NC(=O)N(C)C[C@@H]1OCCCC[C@H](C)Oc2ccc(NC(=O)Nc3ccc4c(c3)OCO4)cc2C(=O)N([C@H](C)CO)C[C@@H]1C	48.5*	·	2.8	·	1.9
NC(=O)CSc1nc2cc([N+](=O)[O-])ccc2n1-c1cccc(C(F)(F)F)c1	·	-8.6	4.1	-1.5	-22.1*
Cc1ccc(NC(=O)c2ccc(OC(=O)c3cc4ccccc4o3)cc2)cc1	59.6*	60.1	·	43.3*	·
CCOc1ccc(N2C(=O)CC(Sc3nc(O)c(CC)c(=O)[nH]3)C2=O)cc1 (stereo not drawn)	·	·	-5.6	-2.3	-39.1*
Cc1cc(C(=O)NCCC2=CCCCC2)ccc1[N+](=O)[O-]	·	33.0	2.5	·	-34.8*
C=C1N(C)c2cc([N+](=O)[O-])c(N)cc2C1(C)C	·	-4.6	47.5*	-0.9	-42.7
CCCn1c(=O)c(C(=O)Nc2ncccc2C)c(O)c2ccccc21	·	-11.1	-2.0	0.0	-57.5
COc1ccc2nc(N3CCCCC3)c(C#N)cc2c1	?	·	·	44.2*	·
Cc1ccc(NC(=O)C2C3/C=C\CCCCC32)cc1 (stereo not drawn)	·	93.6*	0.8	15.7	·
CCCC#Cc1ccc([C@H]2[C@H](CO)N3C(=O)CN(S(=O)(=O)c4ccccc4C)C[C@@H]23)cc1	·	·	-1.5	·	-9.4
Fc1cccc(-c2nnn3c2nc(Cl)c2ccccc23)c1	?	-10.9	0.4	39.5*	6.7
SMILES	esBAF inh	MITF TRPM1 HTS	AF4-AF9 inh	Wnt bcat act	rRNA inh HTS
O=C(c1ccc2c(c1)N(Cc1ccccc1)C(=O)c1ccccc1S2)N1CCCC1	5.3	-38.9	8.5	-1.4	-52.8
C/C(CC(=O)Nc1cc(C)ccn1)=N\NC(=O)c1cccc(F)c1	8.9	-0.2	1.3	0.2	6.8
N#C[C@@H]1[C@@H](c2ccccc2-c2ccccc2)[C@H](CO)N1C(=O)Cc1cccnc1	·	·	-3.0	·	-2.9
O=C1C(=O)c2c(C(=O)c3ccccc3)coc2-c2ccccc21	66.8*	29.4	14.9	26.7	-43.9*
CC(=NNc1nc2ccccc2o1)c1ncccn1	-27.9	-35.5	13.2	-1.0	-52.3
C[C@@H]1CN([C@H](C)CO)C(=O)c2cc(NC(=O)Nc3ccc4c(c3)OCO4)ccc2O[C@@H](C)CCCCO[C@@H]1CN(C)S(=O)(=O)c1cn(C)cn1	68.2*	·	-0.6	·	0.2
